# Measurements taken from PubChem BioAssay AID1573 (National Center for Advancing Translational Sciences (NCATS), 2009).
# Records with an inconclusive call do not appear. A number with no mark means an inactive call. Calls of active or inactive are those of the source. Calls come from the whole dose curve; as a rule, active = well fitted inhibition curve with a large enough effect; inconclusive = small, poorly fitted or top-dose-only effect; inactive = no such curve, though single readings can be large or run the other way.
# Target: Thyroid hormone receptor beta (Homo sapiens) (UniProt P10828)
# Assay: Concentration Response Confirmation Assay for Inhibitors of the Interaction of Thyroid Hormone Receptor and Steroid Receptor Coregulator 2
# Conditions: TRb LBD + Texas Red SRC2 peptide, fluorescence polarization, 5 h; series mostly up to 92.2 µM; activity, negative = inhibition: at the top concentration
# Text: NIH Molecular Libraries Probe Production Network [MLPCN] NIH Chemical Genomics Center [NCGC] MLPCN Grant: DK058080 Assay Provider: R. Kip Guy, St. Jude Children's Research Hospital NCGC Assay Overview: Thyroid receptor (TR) regulates many homeostatic processes including basal metabolism, cardiovascular function, body weight, and lipid trafficking. TR modulators are potential therapeutics for obesity and hyperlipidemias but current thyroid analogs have undesirable side effects, particularly cardiac stimulation. To identify inhibitors that specifically prevent the interaction of TR with the steroid receptor coregulator 2 (SRC2), a fluorescence polarization assay was screened. This assay detects interaction of the ligand-binding domain of human TRb with a Texas Red labeled SRC2 peptide, corresponding to a 20 amino acid region of the nuclear receptor interaction domain (Arnold et al., 2006). Small molecule inhibitors that block the interaction of TR and SRC2 are detected by a decrease in fluorescence polarization. This assay is a confirmation assay for AID 1469. Arnold, L. A.; Estebanez-Perpina, E.; Togashi, M.; Shelat, A.; Ocasio, C. A.; McReynolds, A. C.; Nguyen, P.; Baxter, J. D.; Fletterick, R. J.; Webb, P.; Guy, R. K. A high-throughput screening method to identify small molecule inhibitors of thyroid hormone receptor coactivator binding. Sci STKE 2006, p 13.
# NCGC Assay Protocol Summary: For screening, 5 uL/well 0.6 uM TRb and 20 nM SRC2 Texas Red in protein buffer (20mM Tris hydrochloride, 100mM NaCl, 10% glycerol, 1mM EDTA, 0.01% NP-40, 1mM DTT, 1uM T3 and 5% DMSO) was dispensed into black solid 1536-well plates (Grenier) using a solenoid-based dispenser. Following transfer of 23 nL compound or DMSO vehicle by a pin tool, the plates were centrifuged 15 s at 1000 RPM and incubated 5 hr at ambient temperature. The plates were read by an Envision (Perkin Elmer) to detect fluorescence polarization of SRC2 Texas Red (555 nm excitation and 632 nm emission). Data were normalized to unbound (all components except TRb) and bound SRC2 Texas Red controls. In this assay, we provide % activity data for each concentration as well as potencies for the active compounds. Keywords: NIH Roadmap, MLPCN, MLI, MLSMR, qHTS, NCGC, qHTS, thyroid hormone receptor, steroid receptor coactivator, fluorescence polarization
# Thyroid hormone receptor beta (Homo sapiens), sequence (P10828 whole entry, looked up): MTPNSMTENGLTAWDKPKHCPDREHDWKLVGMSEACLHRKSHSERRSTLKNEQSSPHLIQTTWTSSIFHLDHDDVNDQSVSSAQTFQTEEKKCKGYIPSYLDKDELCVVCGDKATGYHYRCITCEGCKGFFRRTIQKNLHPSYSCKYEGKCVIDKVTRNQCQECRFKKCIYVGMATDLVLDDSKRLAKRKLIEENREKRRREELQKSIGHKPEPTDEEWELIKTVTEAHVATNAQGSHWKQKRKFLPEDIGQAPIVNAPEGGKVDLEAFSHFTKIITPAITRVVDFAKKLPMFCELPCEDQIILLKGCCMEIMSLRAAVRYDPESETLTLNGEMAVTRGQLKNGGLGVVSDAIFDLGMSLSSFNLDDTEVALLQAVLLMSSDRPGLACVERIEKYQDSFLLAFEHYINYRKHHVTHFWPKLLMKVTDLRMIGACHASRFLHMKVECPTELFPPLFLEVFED
Compound,Potency,"activity, negative = inhibition"
Oc1ccc2ccccc2c1/C=N/c1nccs1,31.6 µM (active),
O=C(NNc1cc(N2CCOCC2)nc(N2CCOCC2)n1)c1ccc(Cl)c(Cl)c1,31.6 µM (active),
C=CCNC(=O)/C(C#N)=C/c1c(C)nn(-c2ccc(Cl)cc2)c1Cl,17.8 µM (active),
CCCCOc1ccc(C(=O)CCN2CCCCC2)cc1,5.01 µM (active),
CN(CCO)c1nc(N)c2c(N)nc3c(c2c1C#N)CC(=O)N3C1CCCC1,,-12%
Cc1ccc(OC(=S)Nc2ccc(O)cc2)cc1,,-4.64%
Cc1cc2ccccc2n1CCNC(=O)C(C)Oc1ccccc1 (stereo not given),,-23%
Cc1nnc(SCC(=O)Nc2ccc(N(C)C)cc2)[nH]c1=O,,-22.7% [at 184 µM]
O=C(NNc1cc(N2CCOCC2)nc(N2CCOCC2)n1)c1ccc([N+](=O)[O-])cc1,20 µM (active),
CC(NC(=O)Nc1ccc(O)cc1)(C(F)(F)F)C(F)(F)F,,-30.8%
Nc1cc(-c2ccncc2)c[nH]c1=O,,-4.94%
Cc1nc2ccccc2n2c(O)c(CC(=O)O)cc12,35.5 µM (active),
Nc1cc(-c2ccccc2)c[nH]c1=O,,-24.2%
Cc1cccc(Cn2c(C(=O)OC(C)C)cc3c2ccn3C)c1,,-13.5%
CS(=O)(=O)c1ccc(C(=O)OCC(=O)NC(=O)C2CCCCC2)cc1[N+](=O)[O-],10 µM (active),
O=C(O)/C=C/C(=O)Nc1ccc(OC(F)(F)F)cc1Br,50.1 µM (active),
O=C(O)/C=C/C(=O)Nc1ccc(SC(F)(F)C(F)(F)C(F)(F)F)cc1,7.94 µM (active),
C=CC(=O)OCCOc1ccccc1,112 µM (active),
CN1CCc2ccc3c4c2[C@]1(C)Cc1cccc(c1-4)OCO3,89.1 µM (active),
COc1ccc(-c2nc(CS(=O)CC(=O)NCc3ccccn3)c(C)o2)cc1 (stereo not given),35.5 µM (active),

Compound,Potency,"activity, negative = inhibition"
Cn1cc[nH]c1=S,,-4.85%
CCCc1cc(=O)[nH]c(=S)[nH]1,,2.69%
Oc1ccc2ccccc2c1/C=N/c1nc2c(s1)CCCC2,28.2 µM (active),
COc1cc(C(c2c(C)[nH][nH]c2=O)c2c(C)[nH][nH]c2=O)ccc1OC(=O)c1cccc(C)c1,31.6 µM (active),
Cn1c(NNC(=O)c2c(F)cccc2F)cc(=O)n(C)c1=O,,-7.88%
CCCCCCN=CC1=C(O)CC(C)(C)CC1=O,,-8.95%
CCCCOc1ccc(C(=O)CCN2CCOCC2)cc1,5.01 µM (active),
O=C(Nc1nc2ccc(Cl)cc2s1)c1ccc(N2CCCCC2)c([N+](=O)[O-])c1,,-30%
COn1c2c(c3c4nonc4ccc31)CCCC2,35.5 µM (active),
CC1=NN(Cc2ccccc2)C(=O)C1,,-18.9%
O=C1CCCC(O)=C1N=Nc1cccc(S(=O)(=O)N2CCOCC2)c1,,-22.7%
O=C(O)C1C2C=CC(O2)C1C(=O)Nc1ccc(S(=O)(=O)N2CCc3ccccc32)cc1 (stereo not given),39.8 µM (active),
CN1N=C(C(C)(C)C)CC1=O,,-8.25%
Oc1ccc2ccccc2c1C=NC12CN3CCN(CN(C3)C1)C2,28.2 µM (active),
O=c1[nH]c(Nc2ccccc2)cc2ccccc12,35.5 µM (active),
C=CCNC(=O)/C(C#N)=C\c1cc(Cl)c(OCC)c(OC)c1,35.5 µM (active),
Cc1ccccc1Nc1cc2ccccc2c(=O)[nH]1,15.8 µM (active),
Cc1cc(N=Cc2c(O)ccc3ccccc23)no1,28.2 µM (active),
COc1cc(/C=C(\C#N)C(=O)NCC2CCCO2)ccc1OCCC(C)C (stereo not given),35.5 µM (active),
Cc1cccc(S(=O)(=O)c2cn(Cc3ccccc3)c3cc(N4CCC(C)CC4)c(F)cc3c2=O)c1,,-21.4% [at 184 µM]
